# Measured values as given in PubChem BioAssay (NCATS).
# Results filed as inconclusive are left out. Entries that show only a call come without a potency. A number with no mark means an inactive call. Activity calls are given as the source filed them. Calls follow the shape of the dose curve; as a rule, active = well fitted curve in the direction sought with a large enough effect; inconclusive = small, poorly fitted or top-dose-only effect, or another doubt; inactive = no such curve, though single readings can be large; an effect the other way counts as inactive or inconclusive. Square brackets hold non-standard residues; d marks the D form. Peptide text beside a SMILES is read from it. 2Abz = Nc1ccccc1C(=O)O
# Legend:
# [1] = target: Cellular tumor antigen p53 (Homo sapiens) (UniProt P04637); assay: Primary qHTS for small molecule compounds that upregulate eGFP-tagged delta133p53alpha (in N-terminal) cells. (AID 2060322); settings: NCI-H358 eGFP-delta133p53alpha fluorescence, 24 h; activation: hits give high values; also: nearly all actives have a fitted effect of over 75% in size; also: potency is read from the fitted curve at half-maximal effect;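 as to activation: cells pre-induced with doxycycline then dosed without doxycycline; series mostly up to about 56 µM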
# Method in brief: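 NCI-H358 cells pre-induced 24 h with 10 ng/ml doxycycline for eGFP-delta133p53alpha, plated dox-free and exposed 24 h at 37C to titrated compounds. Fixed, Hoechst-stained; gated GFP peak intensity by laser scanning cytometry, normalized to DMSO (0%) and 57.5 uM 5-azacytidine (100%).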
# [2] = target: Aldehyde dehydrogenase, mitochondrial (Homo sapiens) (UniProt P05091); assay: qHTS for Inhibitors of the Aldehyde Dehydrogenase Family (ALDH2) Primary screen (AID 2061308); also: nearly all actives have a fitted effect of over 55% in size
# [3] = target: Retinaldehyde dehydrogenase 3 (Homo sapiens) (UniProt P47895); assay: qHTS for Inhibitors of the Aldehyde Dehydrogenase Family (ALDH1A3) Primary screen (AID 2061315)
# Cellular tumor antigen p53 (Homo sapiens), sequence (P04637 whole entry, looked up): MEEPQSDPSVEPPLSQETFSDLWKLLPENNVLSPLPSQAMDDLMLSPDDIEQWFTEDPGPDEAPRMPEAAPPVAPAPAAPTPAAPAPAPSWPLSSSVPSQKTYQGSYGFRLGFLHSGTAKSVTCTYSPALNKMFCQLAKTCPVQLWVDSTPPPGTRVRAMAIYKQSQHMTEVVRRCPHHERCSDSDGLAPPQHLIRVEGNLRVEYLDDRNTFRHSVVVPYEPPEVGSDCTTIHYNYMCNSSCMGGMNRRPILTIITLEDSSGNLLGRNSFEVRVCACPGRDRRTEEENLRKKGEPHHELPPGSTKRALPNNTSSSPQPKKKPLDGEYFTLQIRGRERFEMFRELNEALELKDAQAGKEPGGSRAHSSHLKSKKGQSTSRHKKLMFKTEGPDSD
Compound,activation [1] [%],Potency [2],Potency [3],"activity change, negative = inhibition [2]","activity change, negative = inhibition [3]",Potency [1]
COC(=O)C1=COC(O[C@@H]2O[C@H](CO)[C@@H](O)[C@H](O)[C@H]2O)[C@@H]2[C@@](C)(O)[C@@H](OC(=O)/C=C/c3ccccc3)C[C@]12O (some centres undefined),15.2,inactive,inactive,–,–,–
C=C1CCC[C@]2(C)CC[C@@H](C(=C)C(=O)O)[C@H](O)[C@@H]12,-7.63,inactive,inactive,–,–,–
C=C[C@@](C)(O)CC/C=C(\C)C(=O)O[C@@H]1[C@@H]2O[C@]2(C)[C@H]2[C@H](O[C@@H]3O[C@H](CO)[C@@H](O)[C@H](O)[C@H]3O)OC=C[C@@]12O,-3.57,inactive,inactive,–,–,–
H-DPPDPDRFYGMM-NH2,-11,inactive,inactive,–,–,–
CC(=O)O[C@@H]1C[C@@H](OC(C)=O)C(C)(C)/C=C/[C@H](C)[C@H](OC(C)=O)[C@@]2(O)C[C@H](C)[C@H](OC(=O)c3ccccc3)[C@@H]2/C=C/1C,-3.82,inactive,inactive,–,–,–
CO[C@H]1C=C2C(CC[C@H](O[C@@H]3O[C@H](CO)[C@@H](O)[C@@H](O)[C@H]3O)C2(C)C)[C@]2(C)CC[C@]3(C)C([C@H](C)C(O)C(C=C(C)C)O[C@@H]4O[C@H](CO)[C@@H](O)[C@@H](O)[C@H]4O)CC[C@@]3(C)C12 (some centres undefined),0.763,inactive,inactive,–,–,–
O=C1NC(Cc2c[nH]c3ccccc23)C(=O)NC1Cc1cnc[nH]1 (centres undefined),-5.36,inactive,inactive,–,–,–
CN(CC1COCCO1)S(=O)(=O)Nc1ccc2ccc3ncc(-c4cnn(C)c4)cc3c(=O)c2c1 (centres undefined),0.893,inactive,inactive,–,–,–
CC(O)/C=C/C1OC(=O)CC1Nc1ccc(C(=O)O)cc1 (centres undefined),-6.11,inactive,inactive,–,–,–
CC(=O)N[C@@H](CCCCN)C(=O)N(C)[C@@H](CC(C)C)C(=O)N[C@H](C(=O)N(C)[C@@H](Cc1ccccc1)C(=O)N[C@H](Cc1ccccc1)C(N)=O)C(C)C,7.67,–,–,0.957% [at 5.59 µM],0.0688% [at 5.59 µM],–
C/C=C(\C)C(=O)OC1C(C)C2(O)C3C=C(C)C(=O)C3CC(CO)=CC2C2C(C)(C)C12OC(C)=O (centres undefined),-19.8,inactive,inactive,–,–,–
CC(C)C1C(OC(=O)/C=C/c2ccccc2)CC2(C)OC2CCC2(C)OC2C1O (centres undefined),-0.763,inactive,inactive,–,–,–
Cc1cc(CS(=O)(=O)c2ccccc2)cc(OCc2ccc(CN3CCCC3CO)cc2)c1 (centres undefined),8.93,inactive,inactive,–,–,–
CC(=O)Nc1ccn(C2COC(COC(=O)c3ccccc3)O2)c(=O)n1 (centres undefined),16.4,inactive,inactive,–,–,–
CC1(C)CCC[C@]2(C)C1CC=C(CO)[C@H]2CC/C(=C/CO)CO (some centres undefined),-15.3,inactive,inactive,–,–,–
C=C1[C@H](OC(C)=O)[C@H]2[C@@H](OC(C)=O)[C@](C)(OC(C)=O)C[C@]2(OC(C)=O)C(=O)[C@H](C)/C=C/C(C)(C)C(=O)[C@H](OC(=O)C(C)C)[C@H]1OC(C)=O,2.29,inactive,inactive,–,–,–
CC1OC(OC2C(O)C(OC3CCC4(C)C(CCC5(C)C4CC=C4C6CC(C)(COC7OC(CO)C(O)C(O)C7O)CC(O)C6(C)CCC45C)C3(C)C)OC(C(=O)O)C2O)C(O)C(O)C1OC1OCC(O)C(O)C1O (centres undefined),-4.46,inactive,inactive,–,–,–
O=C(/C=C\c1ccc(O)cc1)N[C@@H](Cc1ccc(O)cc1)C(=O)O,17.9,inactive,inactive,–,–,–
CCC(C)C1NC(=O)C2CCCN2C(=O)C(C(C)C)NC(=O)c2ccccc2NC(=O)C(Cc2ccc(O)cc2)NC(=O)C(C)NC(=O)C(C(C)O)NC1=O (centres undefined) (cyclo([2Abz]VPITAY); configuration not given here),0.763,inactive,inactive,–,–,–
CC(C)C1NC(=O)C2CCCN2C1=O (centres undefined),8.93,inactive,inactive,–,–,–
COc1cc2c(cc1OC)[C@@H]1[C@H](O)[C@@H](OC)C=C3CCN(C2)[C@H]31,–,inactive,inactive,–,–,16.6 µM (active)
CC(C)=CCC[C@](C)(O)[C@H]1CC[C@]2(C)[C@@H]1[C@H](O)CC1[C@@]3(C)CC[C@H](O)C(C)(C)C3[C@@H](O[C@@H]3O[C@H](CO)[C@@H](O)[C@H](O)[C@H]3O[C@@H]3OC[C@@H](O)[C@H](O)[C@H]3O)C[C@]12C (some centres undefined),-16.8,inactive,inactive,–,–,–
CC1CCC23COC(=O)C2=CC(O)CC3C1(C)CCc1ccoc1 (centres undefined),-14.3,inactive,inactive,–,–,–
